Shown are actives, neighbours in structure and some others; about 6% of the full set was active somewhere.
D1 antagonist = blocks dopamine activation of the human D1 receptor; P21728; HEK293 TREx D1 cells, calcium flux, dopamine EC80; stronger effect = lower value; activity change, negative = inhibition, % at 10 µM; actives 3.2% (n = 360,000); AID 504652; in the data active means activity change below about -30%; further: on the % scale 0 is the no-effect control and ±100 the full control effect
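Antagonism measured as reduced calcium response to an EC80 dopamine addition following 180 s compound pre-read; cells were inducible HEK293 Trex D1 plated overnight at 30 C, read kinetically at 1 cycle/sec.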
D1 potentiator = human D1 dopamine receptor positive modulation. P21728. actives 0.036% (n = 360,000). HEK293 TREx D1 cells, calcium flux, dopamine EC20 potentiation. potentiation, % at 10 µM; in the data active means potentiation above about 30%; further: 0% is about no effect
D1 ag = agonists of human D1 dopamine receptor; HEK293 T-REx D1 cells, calcium flux, agonist mode; P21728; activation, % at 2 µM; actives 1% (n = 360,000); AID 504660; in the data active means activation above about 30%; further: 0% is about no effect
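Tetracycline-induced HEK293 TREx D1 cells, force-coupled to calcium signalling, were dye-loaded with a no-wash calcium kit. Compound was pin-added after a 10 s baseline. Fluorescence was read kinetically at 1 cycle/s for 180 s, with calcium rises flagged as agonism.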
DRD3 antagonist = antagonists of human D3 dopamine receptor | P35462 | D3R cells, DiscoveRx beta-arrestin luminescence, antagonist mode; stronger effect = lower value | max response, negative = inhibition, % | actives 2.5% (n = 360,000); in the data active means max response below about -50%; inconclusive means no clear call, values can overlap the other calls; further: on the % scale 0 is the no-effect control and ±100 the full control effect
Target sequence (P35462 whole entry, looked up): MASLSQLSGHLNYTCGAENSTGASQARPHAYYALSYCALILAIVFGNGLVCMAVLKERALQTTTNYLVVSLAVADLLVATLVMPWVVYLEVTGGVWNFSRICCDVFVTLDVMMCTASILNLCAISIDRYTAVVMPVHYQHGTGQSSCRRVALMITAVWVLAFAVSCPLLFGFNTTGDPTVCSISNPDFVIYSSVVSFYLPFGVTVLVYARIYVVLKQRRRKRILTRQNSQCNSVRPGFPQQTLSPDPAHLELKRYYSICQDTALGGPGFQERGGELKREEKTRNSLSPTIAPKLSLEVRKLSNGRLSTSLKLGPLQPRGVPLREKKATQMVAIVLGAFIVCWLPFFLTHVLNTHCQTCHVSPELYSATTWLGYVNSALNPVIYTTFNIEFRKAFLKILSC
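Cells plated overnight at 1500 cells/well, then exposed to library compounds with dopamine controls for 90 minutes at 37 degrees C. DiscoveRx reagent added for 30–60 minutes at room temperature; luminescence read, quantitative HTS format.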
D3 ag = D3 dopamine receptor (human) agonism | D3R DiscoveRx beta-arrestin cells, luminescence, 90 min | actives 0.58% (n = 410,000) | P35462 | max activation, %; in the data active means max activation above about 30%; further: 0% is about no effect
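Agonist-mode cell screen: cells plated at 1500/well and incubated overnight at 37 °C, then exposed to library compounds for 90 min at 37 °C. Detection reagent was added for 30–60 min at room temperature, and luminescence was read.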
* hit, by the source's call.

Results for COC(=O)c1cccc(NC(=O)NC(=O)c2ccc(Cl)cc2)c1 ?
D1 antagonist: -16; D1 potentiator: -1; D1 ag: 5; DRD3 antagonist: 5; D3 ag: -8

What do the screens show for `O=C(Nc1ccncc1)c1ccc2ccccc2c1`?
D1 antagonist: -38*; D1 potentiator: -8; D1 ag: 8; DRD3 antagonist: 8; D3 ag: -3

Results for Cn1c(SCCN2CCCCC2)nnc1-c1ccccc1Br ?
D1 antagonist: -14; D1 potentiator: -5; D1 ag: 4; DRD3 antagonist: -63*; D3 ag: -4

How did Cc1cc(C(C)(C)C)cc(C)c1CC1=NCCN1 do in these assays?
D1 antagonist: -11; D1 potentiator: -3; D1 ag: 0; DRD3 antagonist: -79*; D3 ag: 0

Results for COCCNC(=S)N1CCC(c2nc(-c3ccc(N(C)C)cc3)no2)CC1 ?
D1 antagonist: -22; D1 potentiator: -4; D1 ag: 17; DRD3 antagonist: 0; D3 ag: -3

How did O=C(NC1CCCCC1)N1CCC(c2nc3ccccc3[nH]2)CC1 do in these assays?
D1 antagonist: -3; D1 potentiator: -3; D1 ag: 1; DRD3 antagonist: 11; D3 ag: -2

What do the screens show for `Cc1ccc(NC(=O)CSc2n[nH]c(-c3cccnc3)n2)c(Br)c1`?
D1 antagonist: -32*; D1 ag: 7; DRD3 antagonist: 6; D3 ag: -2

What do the screens show for `COc1ccc(NC(=O)c2sc3nc4c(c(-c5ccc(OC)cc5)c3c2N)C(=O)CC(C)(C)C4)cc1`?
D1 antagonist: -36*; D1 potentiator: -4; D1 ag: 12; D3 ag: 2

How did CCCCNCCOCCOc1ccc(Cl)cc1Br do in these assays?
D1 antagonist: -41*; D1 potentiator: -3; D1 ag: 14; DRD3 antagonist: -87*; D3 ag: -24

What do the screens show for `Cn1c(=O)c2c([nH]c(=S)n2CCCc2ccccc2)n(C)c1=O`?
D1 antagonist: 8; D1 potentiator: -3; D1 ag: 1; DRD3 antagonist: 0; D3 ag: 6

Results for CN(Cc1ccc(Cl)cc1Cl)C(=O)c1cccc(S(=O)(=O)NCc2ccccc2)c1 ?
DRD3 antagonist: -26; D3 ag: -3

What do the screens show for `CN1CCN(c2ncnc3c2ncn3[C@H]2CN(Cc3ccc(-c4ccccc4)cc3)C[C@@H](CO)O2)CC1`?
DRD3 antagonist: 11; D3 ag: -3

How did CCc1nnc(NS(=O)(=O)c2ccc(NC(=S)NC(=O)c3ccccc3)cc2)s1 do in these assays?
D1 antagonist: 14; D1 potentiator: -1; D1 ag: 1; DRD3 antagonist: -29; D3 ag: 1

Results for Clc1cccc(-c2nc3ccccn3c2Nc2ccc3c(c2)OCCO3)c1 ?
D1 antagonist: 1; D1 potentiator: -3; D1 ag: 3; D3 ag: -4

Results for CCCS(=O)(=O)NC(=O)C1(C)CCCN(C(=O)c2ccc(C#N)cc2)C1 (stereo not drawn) ?
DRD3 antagonist: -8; D3 ag: 8

Results for COc1ccc2c(c1)c1c(c(=O)n(Cc3ccccc3)c(=O)n1Cc1ccccc1Cl)n2C ?
D1 antagonist: 16; D1 potentiator: -1; D1 ag: 1; D3 ag: 3

How did CCN(Cc1ccccc1)S(=O)(=O)c1ccc(S(=O)(=O)N(Cc2cccc(OC)c2)CC2CCCO2)cc1 (stereo not drawn) do in these assays?
D1 antagonist: 12; D1 potentiator: -3; D1 ag: 31*; DRD3 antagonist: 15; D3 ag: -10

How did O=c1c(Br)c(Br)cnn1-c1ccccc1 do in these assays?
D1 antagonist: -13; D1 potentiator: -3; D1 ag: 2; DRD3 antagonist: -72*; D3 ag: -11

How did CCOC(=O)c1cc(OC(=O)c2cccc(C)c2)n(-c2ccccc2)n1 do in these assays?
D1 antagonist: -3; D1 potentiator: -1; D1 ag: 2; D3 ag: 3

How did COc1ccc(O)c(C(=O)c2cnc3onc(C)c3c2)c1 do in these assays?
D1 antagonist: -39*; D1 potentiator: -3; D1 ag: 1; DRD3 antagonist: -21; D3 ag: -4

Source: PubChem BioAssay
